HT1080-NT tox = kills 2HG-producing HT-1080-NT fibrosarcoma cells; HT-1080-NT fibrosarcoma viability, CellTiter-Glo ATP luminescence, 48 h; actives 1.6% (n = 360,000); Potency, µM (highest dose often 46.1 µM), without a hit: top-dose activity, negative = less viability, actives largely listed as cytotoxic; AID 686970;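 note: NT is the 2HG producing partner of a matched IDH1 knockdown line; potency is the fitted concentration of half-maximal effect; 0% = DMSO-treated cells and -100% = media-only wells without cells; nearly all actives have a fitted effect of over 55% in size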
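HT-1080-NT; 750 cells/well; 5% FBS RPMI; 48 h compound, 37 degrees C; CellTiter-Glo luminescence; curve fitting and curve-class assignment.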
TDP1 cell noCPT = qHTS for Inhibitors of human tyrosyl-DNA phosphodiesterase 1 (TDP1): qHTS in cells in absence of CPT. DT40 Tdp1-/- hTDP1 cells, no CPT, ATP luminescence, 48 h. Potency, µM (highest dose often 46.2 µM), for inactives: at the top dose activity change, negative = growth inhibition, most hits filed as inhibitors. actives 15% (n = 420,000); note: potency is the fitted concentration of half-maximal effect; nearly all actives have a fitted effect of over 55% in size
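No-CPT arm: Tdp1-/-;hTDP1 DT40 cells (400/well) plus compounds, incubated ≥48 hr at 37 °C. Readout CellTiter-Glo luminescence.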
IL1B secr inh = blocks inflammasome-driven IL-1 beta release; THP-1 LPS/ATP IL-1B secretion, AlphaLISA, 16 h; active compounds read low; activity change, % at 57.5 µM; actives 4.7% (n = 360,000); AID 743279; in the data active = activity change below about -50%; inconclusive = mostly about -30% to -49%
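Secreted IL-1B measured by AlphaLISA bead assay after 16 h compound exposure of THP-1 cells; compounds (final up to 57.5 uM) added 1 h before LPS (250 ng/mL) and ATP (1.25 mM) stimulation; lower signal means less secretion.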
TDP1 cell CPT = DT40-hTDP1 cell growth loss with CPT; chicken DT40 Tdp1-/-;hTDP1 cells + 20 nM CPT, ATP luminescence, 48 h; Potency, µM (series often up to 46.2 µM), for inactives: at the highest dose activity change, negative = growth inhibition, actives largely listed as inhibitors; actives 12% (n = 420,000); note: potency is the fitted concentration of half-maximal effect; nearly all actives have a fitted effect of over 55% in size
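Chicken DT40 Tdp1-/- cells complemented with human TDP1, 400 cells/well, exposed to compounds plus 20 nM camptothecin for at least 48 h at 37 C; viability read as ATP content by CellTiter-Glo luminescence.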
HT1080 IDH1KD tx = toxicity to HT-1080 IDH1 knockdown cells (counter line). actives 2% (n = 360,000). HT-1080 IDH1 knockdown viability, ATP luminescence, 48 h. Potency, µM (doses to about 46.1 µM), without a hit: at the highest dose activity, negative = toxicity, actives largely listed as cytotoxic. AID 686971;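 note: potency is the fitted concentration of half-maximal effect; 0% = DMSO wells and -100% = cell-free medium wells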
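Cytotoxicity counter-line: IDH1KD HT-1080, 48 h, CellTiter-Glo. Curves classed by r2, magnitude and activity.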
Starred values were filed as active, the others as inactive; ? = inconclusive; . = no result given; [ ] = dose if it differs, or a comment. A selection: hits, their analogues and other compounds. The true share with any hit is near 19%. Unless noted, calls come from the whole dose curve; as a rule, active = well fitted curve in the direction sought with a large enough effect; inconclusive = small, poorly fitted or top-dose-only effect, or another doubt; inactive = no such curve, though single readings can be large; an effect the other way counts as inactive or inconclusive. Unless noted, % is set by controls: 0 for no effect and ±100 for the full control effect.

SMILES	HT1080-NT tox	TDP1 cell noCPT	IL1B secr inh	TDP1 cell CPT	HT1080 IDH1KD tx
COc1ccc([C@H]2N[C@]3(CCCN(Cc4ccc(C)cc4)C3=O)[C@H]3C(=O)N(Cc4ccccc4)C(=O)[C@@H]23)cc1	10%	16µM*	-13	?	-12%
O=C(Cn1ncc2c3ccccc3n(Cc3ccccc3F)c2c1=O)NCCc1ccc(Cl)cc1	.	-24%	.	?	.
CCc1ccccc1NC(=O)Nc1cc(C(=O)NCc2ccc(OC)cc2)ccc1N1CCCC1	.	9.2µM*	.	12µM*	.
Cc1ccccc1CN1CCN(C(=O)[C@H]2O[C@@H](n3cnc4c(N)ncnc43)[C@H](O)[C@@H]2O)CC1	9%	?	-24	?	5%
CCCNC(=O)c1ccccc1NC(=O)COc1cccc2c1OC(C)(C)C2	-5%	18µM*	1	?	-13%
CCn1c(COc2cccc(C)c2)nc2ccccc21	-2%	?	-19	?	-4%
C=CC[n+]1ccc2ccccc2c1C	6%	-13%	-2	-11%	15%
COc1ccc(N2CCN(C(=O)C(C)n3c(=O)cc(C(F)(F)F)c4c(C)nn(C)c43)CC2)cc1 (stereo not drawn)	.	12µM*	.	12µM*	.
N#Cc1ccc(/C=N/NC(=S)Nc2ccc(S(=O)(=O)N3CCOCC3)cc2)cc1	5%	21µM*	-21	?	10%
CCN(c1ccccc1)c1nnc(NC(=O)Nc2cccc(C(F)(F)F)c2)s1	.	-24%	.	-22%	.
CCSc1nnc(NC(=O)C2CCN(C(=O)c3ccco3)CC2)s1	.	-9%	.	-8%	.
O=C(Nc1cccs1)Nc1c(F)cc(F)cc1Br	1%	23µM*	-14	7.3µM*	-8%
Cc1nn(C(C)C(=O)c2cccc(Cl)c2)c(C)c1[N+](=O)[O-] (stereo not drawn)	-4%	-2%	27	13%	-11%
CC(C)Cc1ccc(-c2cc3nc(NCCOc4ccccc4)ccn3n2)cc1	-17%	?	-10	?	?
C=CCn1c(SCC(=O)N(C)C)nc2sc3c(c2c1=O)CCC3	-3%	?	31	?	0%
O=C1C=C(NCc2ccccc2)CCC1	8%	9%	0	-4%	1%
O=C(NCCc1c[nH]c2ccccc12)c1ccc2c(c1)OCO2	-17%	?	7	-5%	-7%
CN1C(=O)C(O)(CC(=O)/C=C\c2ccc3c(c2)OCO3)c2ccccc21 (stereo not drawn)	?	?	-101*	?	?
CCOc1ccc(Cl)cc1S(=O)(=O)N1CCC(C(=O)NCc2ccco2)CC1	9%	-16%	20	-23%	-12%
Cn1c(-c2cccc([N+](=O)[O-])c2)cnc1NCc1cccc(F)c1	-5%	21µM*	-14	?	-3%
COc1ccc(C(=O)/C=C/c2ccccc2F)c(OC(=O)c2ccc([N+](=O)[O-])cc2)c1	-5%	13µM*	-101*	23µM*	-29%
Cc1ccc(S(=O)(=O)C(CNC(=O)c2ccccc2F)c2cccs2)cc1 (stereo not drawn)	.	15µM*	.	?	.
O=C1OC2C(O)COC23OC(O)CCC13O (stereo not drawn)	13%	19%	52	3%	9%
CCOc1ccc(/C=C/[N+](=O)[O-])c2ccccc12	?	2.9µM*	-101*	2.9µM*	13µM*
Cn1nc(C(=O)Nc2ccccc2Cl)cc1C(=O)Nc1ccccc1Cl	-6%	?	-55*	?	0%
SMILES	HT1080-NT tox	TDP1 cell noCPT	IL1B secr inh	TDP1 cell CPT	HT1080 IDH1KD tx
CCN(CC)C(=O)CSc1nc(N)c(C#N)c(-c2cccs2)c1C#N	?	-3%	24	-10%	?
Clc1ccc(Nc2nc(NCc3ccco3)nc3nccnc23)cc1	.	-9%	.	-3%	.
CCC(C)[C@H]1CNC(=S)N1CCc1cccc2ccccc12 (stereo partly drawn)	14%	-27%	15	?	9%
Cn1c(=O)oc2cc(S(=O)(=O)NC(CC(=O)O)c3cccc(Br)c3)ccc21 (stereo not drawn)	.	10%	.	29%	.
Cc1ccc(OC(C)C(=O)Nc2ccccc2C(=O)NCc2cccnc2)cc1C (stereo not drawn)	1%	-29%	11	?	-2%
Oc1ccc(Cl)cc1-c1cc(-c2ccco2)[nH]n1	?	18µM*	47	9.2µM*	?
CN(C1CCCCC1)S(=O)(=O)c1ccc(-c2ccccn2)s1	0%	-4%	?	0%	-17%
CCc1ccc(C)[n+](CC(=O)c2cccs2)c1	-5%	?	-58*	?	-3%
CCOCCCn1c(SCC(=O)Nc2ccccc2CC)nc2ccccc2c1=O	.	16µM*	.	16µM*	.
O=C1c2cccnc2C(=O)N1c1nc(-c2ccccc2)cs1	.	-29%	.	-21%	.
CC(C)(C)OC(=O)C[C@H]1C/C=C\C[C@@H](CC(=O)N(CCO)Cc2ccccc2)C(=O)N[C@H](Cc2c[nH]c3ccccc23)COC1=O	0%	18µM*	-22	?	-7%
NS(=O)(=O)c1cccc(C(=O)N2CCCc3ccccc32)c1	-8%	-21%	19	-4%	-7%
COCCCNc1nc2c(c(=O)n(Cc3ccc(F)cc3)c(=O)n2C)n1C	7%	-4%	30	-5%	1%
CCn1c2c(c(=O)n3ncc(C(=O)N4CCN(c5ccc(Cl)cc5)CC4)c13)CN(Cc1ccc(OC)cc1)CC2	.	1.6µM*	.	2.3µM*	.
COc1ccc(OC)c2c1sc(=NC(=O)C(C)C)n2C	1%	?	23	23µM*	2%
C=CCSc1nnc(NC(=O)c2cccc(S(=O)(=O)N3CCOCC3)c2)s1	1%	2%	5	?	1%
COCCNC(=S)N(Cc1cccs1)Cc1cc2cccc(C)c2[nH]c1=O	-18%	?	-56*	-15%	-15%
COc1ccc(Nc2cc(Nc3ccc(OC)cc3)ncn2)cc1	6%	13%	-2	5%	7%
COc1cc2c(NC3CCN(C)CC3)nc(N3CCCN(C)CC3)nc2cc1OCc1ccccc1	10µM*	2.8µM*	.	2.8µM*	6.3µM*
COc1ccccc1N1CCN(S(=O)(=O)c2c(C)nc3sccn3c2=O)CC1	.	3%	.	6%	.
CCC(Sc1nc2nccnc2c(=O)n1Cc1ccc(OC)cc1)C(=O)NC1CCCCC1 (stereo not drawn)	.	-18%	.	-29%	.
COc1ccc(OCc2cc(C(=O)NC3Cc4ccccc4C3)no2)c(Cl)c1	?	3.7µM*	13	3.3µM*	?
COc1ccc2nc(C)cc(SCC(=O)N/N=C/c3cccc4ccccc34)c2c1	11µM*	13µM*	-56*	7.1µM*	6.3µM*
COc1ccc(/C=C/C(=O)N2CCc3c(cnc(C)c3CNC(=O)c3ccsc3)C2)cc1OC	.	-27%	.	6%[9.04 µM]	.
CC(C)c1cccc(C(C)C)c1NC(=O)CCl	2%	16µM*	-83*	?	-5%

Screening results (PubChem BioAssay)
